Test results: PubChem BioAssay AID2438 (Vanderbilt High Throughput Screening Facility, 2010)
Results with a measured potency or affinity are listed apart. Active and inactive are the calls of the source.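 Rule for the calls: active = dose curve whose fit quality R squared exceeds 0.5; inactive = the rest.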

biological target: Muscarinic acetylcholine receptor M4 (Rattus norvegicus) (UniProt P08485); assay: rat M4 receptor positive allosteric modulation check, dose response, selectivity assay for M1 muscarinic PAM project, cell-based, CHO-K1 rat M4/Gqi5, Fluo-4 calcium, ACh EC20 (AID 2438); conditions: ACh EC20 potentiation; series mostly up to 30 µM
Sequence (P08485 whole entry, looked up): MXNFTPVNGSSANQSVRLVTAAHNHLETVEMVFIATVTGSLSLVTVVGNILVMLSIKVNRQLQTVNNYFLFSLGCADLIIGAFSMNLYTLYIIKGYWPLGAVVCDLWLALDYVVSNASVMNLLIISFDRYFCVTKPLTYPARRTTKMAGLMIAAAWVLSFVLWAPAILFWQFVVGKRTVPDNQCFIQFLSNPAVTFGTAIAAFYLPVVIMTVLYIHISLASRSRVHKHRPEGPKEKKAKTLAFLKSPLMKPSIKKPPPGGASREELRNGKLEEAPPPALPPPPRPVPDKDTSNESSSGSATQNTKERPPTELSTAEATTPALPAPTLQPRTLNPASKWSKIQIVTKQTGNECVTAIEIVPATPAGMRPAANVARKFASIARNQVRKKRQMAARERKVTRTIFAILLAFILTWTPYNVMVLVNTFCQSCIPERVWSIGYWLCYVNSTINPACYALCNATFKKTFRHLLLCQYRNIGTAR

outcome, inactive:
Cc1cc(NC(=O)CS(=O)(=O)c2cn(Cc3cc(Br)ccc3F)c3ccccc23)no1
O=C1C(=O)N(Cc2ccc(Oc3ccccc3)cc2)c2ccc(OC(F)(F)F)cc21
Cn1cc(-c2ccc(CN3C(=O)C(=O)c4ccccc43)c(F)c2)cn1
Cn1cc(-c2cc(F)c(CN3C(=O)C(=O)c4ccccc43)c(F)c2)cn1
